CYP2C9 activ: activators of human CYP2C9; P11712; recombinant CYP2C9, luciferin-H conversion, luminescence; active compounds read high; factor 1 = untreated enzyme, 0 = blocked; activation factor at 5 µM; 96,000 compounds, 1.4% hits; AID 1024;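 active means activation factor of 2 or more for CYP2C9 at a 5 µM dose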;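 further: 0 = sulfaphenazole-blocked wells and 1 = vehicle-only wells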
Target sequence (P11712 whole entry, looked up): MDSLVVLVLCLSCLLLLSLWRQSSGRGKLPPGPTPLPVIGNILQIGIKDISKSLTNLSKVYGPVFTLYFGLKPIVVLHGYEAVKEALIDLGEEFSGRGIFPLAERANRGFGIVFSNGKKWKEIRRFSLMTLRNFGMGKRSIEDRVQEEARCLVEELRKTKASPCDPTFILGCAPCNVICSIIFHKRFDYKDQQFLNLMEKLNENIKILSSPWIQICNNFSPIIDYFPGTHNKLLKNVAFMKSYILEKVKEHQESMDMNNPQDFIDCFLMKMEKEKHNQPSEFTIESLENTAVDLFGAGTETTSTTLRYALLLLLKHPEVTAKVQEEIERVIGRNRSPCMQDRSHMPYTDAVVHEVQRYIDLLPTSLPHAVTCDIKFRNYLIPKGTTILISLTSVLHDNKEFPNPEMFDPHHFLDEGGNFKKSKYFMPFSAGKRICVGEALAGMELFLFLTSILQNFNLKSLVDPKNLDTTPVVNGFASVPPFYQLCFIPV
CYP2C19 inhib: blocks human cytochrome P450 2C19 | P33261 | CYP2C19 Supersomes, luciferin-H EGE luminescence, 30 min | inhibition, % at 5 µM | 96,000 compounds, 21% hits | AID 778;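 active means CYP2C19 inhibition above a set limit at 5 µM in the primary screen, cut at about 50% in these data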;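 further: plate controls were negative control wells for no effect and 2.5 mM tranylcypromine positive control for full effect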
CYP2C9 inh: blocks human cytochrome P450 2C9. P11712. CYP2C9 Supersomes, luciferin-H conversion, luminescence. inhibition, % at 5 µM. 96,000 compounds, 20% hits. AID 777;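 active means blocking of liver enzyme CYP2C9 beyond about 50% at 5 µM, limit read from the data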
CYP2C19 activ: increases human CYP2C19 enzyme activity; activation factor at 5 µM; P33261; recombinant CYP2C19, luciferin-H EGE luminescence; active compounds read high; 0 = fully inhibited enzyme, 1 = untreated enzyme; 96,000 tested, under 10 active;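 active means activation factor of at least 2 at 5 µM in the primary screen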;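 further: 0 = wells with 2.5 mM tranylcypromine and 1 = vehicle-only wells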
hDAT+cocaine: human DAT dopamine uptake with cocaine, either direction; Q01959; B-score at 10 µM; LLC-PK1 hDAT cells, [14C]-dopamine uptake with cocaine IC80; actives deviate in either direction; 110,000 compounds, 1.3% hits; AID 449768;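 active means Z score or B-score, a plate-position-corrected score, falls beyond the plate's 99.7% confidence bounds, in either direction; inactive means both scores lie inside the 99.7% bounds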;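 further: scored against the spread of the other compound wells on the same plate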
D1 mod: allosterically modulates the human D1 dopamine receptor | 58,000 compounds, 5.9% hits | HEK293 D1, CRE-luciferase, dopamine EC30 potentiation; actives deviate in either direction | P21728 | B-score at 10 µM;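 active means luminescence count or its row- and column-corrected plate score outside the 99.7% band of the plate's sample wells, on either side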
The depositor's hits bear a star. Sampled rows, rich in hits. Any-hit rate of the full collection: about 28%.

How did CC1(C)Cc2noc(N)c2C(C)(C)N1OC(=O)c1ccccc1 do in these assays?
CYP2C9 activ: 0.4; CYP2C19 inhib: 100*; CYP2C9 inh: 57*; CYP2C19 activ: 0; hDAT+cocaine: -0.22; D1 mod: 0.0014

How did Fc1ccc(CSc2nncn2NC/C=C/c2ccccc2)cc1 do in these assays?
CYP2C9 activ: 0.8; CYP2C19 inhib: 69*; CYP2C9 inh: 25; CYP2C19 activ: 0.3; hDAT+cocaine: 1.6

Results for Cc1nc2ccccc2n1-c1ccccc1 ?
CYP2C9 activ: 0.6; CYP2C19 inhib: 67*; CYP2C9 inh: 40; CYP2C19 activ: 0.3; hDAT+cocaine: -2; D1 mod: 0.11

How did COCCn1nnnc1C(c1ccc(Cl)cc1)N1CCSCC1 (stereo not given) do in these assays?
CYP2C9 activ: 0.7; CYP2C19 inhib: 79*; CYP2C9 inh: 35; CYP2C19 activ: 0.2; hDAT+cocaine: -1.3; D1 mod: 0.56

Results for COc1ccc(-n2cnnc2SCc2cnc(-c3ccccc3)s2)cc1 ?
CYP2C9 activ: 0.8; CYP2C19 inhib: 66*; CYP2C9 inh: 25; CYP2C19 activ: 0.3; hDAT+cocaine: 0.87; D1 mod: 0.39

What do the screens show for `Cc1ccc(C)c(N2CCN(C(=O)CCNC(=O)Cn3ccc4ccccc4c3=O)CC2)c1`?
CYP2C9 activ: 0.8; CYP2C19 inhib: 18; CYP2C9 inh: 22; CYP2C19 activ: 0.8; hDAT+cocaine: 0.25; D1 mod: 0.031

How did N#CC1=C(N)Oc2ccccc2C12C(=O)Nc1n[nH]c(-c3ccccc3)c12 (stereo not given) do in these assays?
CYP2C9 activ: 0.5; CYP2C19 inhib: -23; CYP2C9 inh: 54*; CYP2C19 activ: 1.2; hDAT+cocaine: 1.9; D1 mod: 0.16

Results for O=C1NC[C@H](c2ccccc2)N(CCc2cccc(F)c2)C1=O ?
hDAT+cocaine: 0.094

What do the screens show for `CC(C)c1ccc(CNc2cc(N3CCCC3)ccc2[N+](=O)[O-])cc1`?
CYP2C9 activ: 0.5; CYP2C19 inhib: 30; CYP2C9 inh: 53*; CYP2C19 activ: 0.7; hDAT+cocaine: 0.34

How did O=C(NCCc1ccccc1)C1CCCN(S(=O)(=O)c2cccc3nsnc23)C1 (stereo not given) do in these assays?
D1 mod: 1.8

How did Cc1c(Cl)cccc1NC(=O)CN1C(=O)CSc2ncccc21 do in these assays?
CYP2C9 activ: 3.6*; CYP2C19 inhib: 64*; CYP2C9 inh: -256; CYP2C19 activ: 0.4; hDAT+cocaine: -0.37; D1 mod: -0.038

Results for N#CC(c1ccc(Cl)cc1)c1ncc(C(F)(F)F)cc1Cl (stereo not given) ?
CYP2C9 activ: 0.6; CYP2C19 inhib: 94*; CYP2C9 inh: 36; CYP2C19 activ: 0.1; hDAT+cocaine: -0.75

How did COc1ccc(NC(=O)CC(=O)Nc2ccc(OC)cc2OC)c(OC)c1 do in these assays?
CYP2C9 activ: 1.4; CYP2C19 inhib: 35; CYP2C9 inh: -41; CYP2C19 activ: 0.7; hDAT+cocaine: 1.4

How did CN(C)c1ccc(-c2nn3c(-c4ccccc4Cl)nnc3s2)cc1 do in these assays?
CYP2C9 activ: 0.9; CYP2C19 inhib: 27; CYP2C9 inh: 13; CYP2C19 activ: 0.7; hDAT+cocaine: -0.084; D1 mod: 0.59

How did COc1ccc(S(=O)(=O)N2CCN(C)CC2)cc1Br do in these assays?
CYP2C9 activ: 1.8; CYP2C19 inhib: 28; CYP2C9 inh: -78; CYP2C19 activ: 0.7; hDAT+cocaine: -0.95; D1 mod: -1.1

How did CC(C)(C)c1ccc(S(=O)(=O)NCC(=O)N2CCN(C(=O)c3ccco3)CC2)cc1 do in these assays?
CYP2C9 activ: 0.6; CYP2C19 inhib: 29; CYP2C9 inh: 43; CYP2C19 activ: 0.7; hDAT+cocaine: 0.18; D1 mod: 0.13

What do the screens show for `CCOC(=O)C1C(c2ccccc2Cl)NC(=O)N(C)C1(O)C(F)(F)F` (stereo not given)?
CYP2C9 activ: 1; CYP2C19 inhib: 0; CYP2C9 inh: 5; CYP2C19 activ: 1; hDAT+cocaine: 0.7; D1 mod: -0.14

How did CCOCC(=O)Nc1nnc(Cc2ccc(OC)cc2)s1 do in these assays?
hDAT+cocaine: 0.91

How did Clc1ccc(C2=NOC(c3nnc(-c4ccccc4)o3)C2)cc1 (stereo not given) do in these assays?
hDAT+cocaine: 0.68

What do the screens show for `O=C(CC1(O)C(=O)Nc2cc(Cl)cc(Cl)c21)c1ccccc1O` (stereo not given)?
hDAT+cocaine: 0.67; D1 mod: 0.12

Results for COC(=O)c1cn(NC(=O)c2ccncc2)c(=O)c2ccccc12 ?
CYP2C9 activ: 0.4; CYP2C19 inhib: 37; CYP2C9 inh: 62*; CYP2C19 activ: 0.6; hDAT+cocaine: 0.08; D1 mod: -1.3

What do the screens show for `CCOc1ccc(OCC)c(-c2c(=O)n(OCc3ccccc3C(=O)OC)c3ccccc3[n+]2[O-])c1`?
CYP2C9 activ: 0.6; CYP2C19 inhib: 37; CYP2C9 inh: 38; CYP2C19 activ: 0.6; hDAT+cocaine: 2

What do the screens show for `COc1ccc(C2/C(=C(/O)c3ccc(F)cc3)C(=O)C(=O)N2CCCN(C)C)cc1` (stereo not given)?
D1 mod: 0.19

How did COc1ccc(C(CNC(=O)CCOc2ccccc2)N(C)C)cc1 (stereo not given) do in these assays?
CYP2C9 activ: 0.8; CYP2C19 inhib: 55*; CYP2C9 inh: 15; CYP2C19 activ: 0.5; hDAT+cocaine: -0.69

How did CS(=O)(=O)N1CCN(c2ccccc2NC(=O)Cc2ccccc2)CC1 do in these assays?
CYP2C9 activ: 0.5; CYP2C19 inhib: 62*; CYP2C9 inh: 50; CYP2C19 activ: 0.4; hDAT+cocaine: -0.58; D1 mod: 0.68

What do the screens show for `CCOc1ccc2[nH]c3c(N4CCN(c5ccccn5)CC4)ncnc3c2c1`?
CYP2C9 activ: 0.3; CYP2C19 inhib: 80*; CYP2C9 inh: 69*; CYP2C19 activ: 0.2; hDAT+cocaine: 0.69; D1 mod: -1.9

Results for COC(=O)C1=C(C(=O)OC)[C@@H]2N(Cc3ccccc3)c3ccccc3[C@@]23C[C@@H](C(=O)OC)N(C(=O)NC(C)(C)C)C3=N1 ?
hDAT+cocaine: 1.5

What do the screens show for `CCC(=O)NCCc1nc2ccccc2n1Cc1ccc(C)cc1`?
CYP2C9 activ: 0.7; CYP2C19 inhib: 28; CYP2C9 inh: 31; CYP2C19 activ: 0.7; hDAT+cocaine: -0.24

Results for Cc1nc2sc(C(c3ccc(Br)cc3)N3CC(C)OC(C)C3)c(O)n2n1 (stereo not given) ?
CYP2C9 activ: 1.3; CYP2C19 inhib: 42; CYP2C9 inh: -32; CYP2C19 activ: 0.6; hDAT+cocaine: 2.6*; D1 mod: 0.84

Results for CCn1c(SCC(=O)c2ccc(C)cc2)nnc1-c1ccoc1C ?
CYP2C9 activ: 0.7; CYP2C19 inhib: 98*; CYP2C9 inh: 35; CYP2C19 activ: 0; hDAT+cocaine: 0.1; D1 mod: 0.088

What do the screens show for `CC(=O)N(CC(C)(C)CC=C(C)C)c1ccccc1`?
CYP2C9 activ: 0.9; CYP2C19 inhib: 52*; CYP2C9 inh: 13; CYP2C19 activ: 0.5; hDAT+cocaine: -0.45; D1 mod: -0.82

Screens deposited in PubChem by several laboratories.
